We go through 36 targets from the supplement of paper PMC10849652.

Targets with a hit are over-represented here; the source holds about 8,800 in all. About 0.5% of all pairs of compound and target were hits. A number with no mark means an inactive call.

Sequence of UniProt Q53G59 (Q53G59 whole entry, looked up): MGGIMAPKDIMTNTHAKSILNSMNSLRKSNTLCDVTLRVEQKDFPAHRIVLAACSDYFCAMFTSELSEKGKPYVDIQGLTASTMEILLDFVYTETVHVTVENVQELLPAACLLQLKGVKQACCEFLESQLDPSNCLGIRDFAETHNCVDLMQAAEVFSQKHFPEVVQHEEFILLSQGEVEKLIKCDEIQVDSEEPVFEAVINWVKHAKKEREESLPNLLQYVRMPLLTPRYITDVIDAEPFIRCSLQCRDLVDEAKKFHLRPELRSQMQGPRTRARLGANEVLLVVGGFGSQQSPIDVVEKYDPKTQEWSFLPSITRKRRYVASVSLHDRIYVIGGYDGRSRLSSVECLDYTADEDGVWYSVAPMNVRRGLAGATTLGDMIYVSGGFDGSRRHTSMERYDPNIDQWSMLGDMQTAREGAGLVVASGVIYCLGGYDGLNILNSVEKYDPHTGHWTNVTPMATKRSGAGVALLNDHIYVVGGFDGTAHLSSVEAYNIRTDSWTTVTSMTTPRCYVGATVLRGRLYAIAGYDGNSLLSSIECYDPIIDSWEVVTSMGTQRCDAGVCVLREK
Sequence of UniProt Q9BTE3 (Q9BTE3 whole entry, looked up): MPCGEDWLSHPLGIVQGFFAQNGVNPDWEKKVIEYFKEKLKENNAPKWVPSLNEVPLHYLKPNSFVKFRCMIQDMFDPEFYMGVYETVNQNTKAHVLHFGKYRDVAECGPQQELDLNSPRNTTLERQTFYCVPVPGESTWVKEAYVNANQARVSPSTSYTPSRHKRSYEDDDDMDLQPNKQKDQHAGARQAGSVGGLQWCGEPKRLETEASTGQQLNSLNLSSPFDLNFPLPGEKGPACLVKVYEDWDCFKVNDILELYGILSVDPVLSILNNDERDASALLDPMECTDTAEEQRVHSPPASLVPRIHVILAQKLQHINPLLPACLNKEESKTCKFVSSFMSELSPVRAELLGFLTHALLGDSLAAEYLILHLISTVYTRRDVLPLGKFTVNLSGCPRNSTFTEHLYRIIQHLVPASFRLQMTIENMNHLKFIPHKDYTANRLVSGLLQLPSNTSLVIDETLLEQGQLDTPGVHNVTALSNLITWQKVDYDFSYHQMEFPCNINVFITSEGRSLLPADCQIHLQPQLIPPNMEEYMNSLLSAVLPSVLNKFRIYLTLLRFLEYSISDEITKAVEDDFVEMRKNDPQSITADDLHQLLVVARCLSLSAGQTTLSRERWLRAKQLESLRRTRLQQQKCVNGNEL
Sequence of UniProt O00522 (O00522 whole entry, looked up): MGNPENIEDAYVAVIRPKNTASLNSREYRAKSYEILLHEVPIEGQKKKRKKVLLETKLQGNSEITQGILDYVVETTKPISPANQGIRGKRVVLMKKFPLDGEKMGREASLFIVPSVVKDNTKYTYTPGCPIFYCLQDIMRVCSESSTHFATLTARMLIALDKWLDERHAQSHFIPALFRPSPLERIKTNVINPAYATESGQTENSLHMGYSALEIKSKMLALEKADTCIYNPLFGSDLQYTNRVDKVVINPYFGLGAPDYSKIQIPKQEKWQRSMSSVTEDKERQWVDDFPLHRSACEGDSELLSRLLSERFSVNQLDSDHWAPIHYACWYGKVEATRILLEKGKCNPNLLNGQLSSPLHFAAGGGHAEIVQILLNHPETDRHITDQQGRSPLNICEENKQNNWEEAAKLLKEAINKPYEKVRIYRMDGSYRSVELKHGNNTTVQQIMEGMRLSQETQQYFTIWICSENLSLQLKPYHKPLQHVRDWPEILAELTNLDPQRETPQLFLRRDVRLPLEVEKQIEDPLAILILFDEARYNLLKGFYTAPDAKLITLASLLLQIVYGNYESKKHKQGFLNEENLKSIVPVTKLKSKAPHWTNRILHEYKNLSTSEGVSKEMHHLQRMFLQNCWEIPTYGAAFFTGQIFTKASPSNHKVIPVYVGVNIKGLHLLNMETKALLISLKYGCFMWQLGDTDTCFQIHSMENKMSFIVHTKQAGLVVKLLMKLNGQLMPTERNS
Sequence of UniProt O95819 (O95819 whole entry, looked up): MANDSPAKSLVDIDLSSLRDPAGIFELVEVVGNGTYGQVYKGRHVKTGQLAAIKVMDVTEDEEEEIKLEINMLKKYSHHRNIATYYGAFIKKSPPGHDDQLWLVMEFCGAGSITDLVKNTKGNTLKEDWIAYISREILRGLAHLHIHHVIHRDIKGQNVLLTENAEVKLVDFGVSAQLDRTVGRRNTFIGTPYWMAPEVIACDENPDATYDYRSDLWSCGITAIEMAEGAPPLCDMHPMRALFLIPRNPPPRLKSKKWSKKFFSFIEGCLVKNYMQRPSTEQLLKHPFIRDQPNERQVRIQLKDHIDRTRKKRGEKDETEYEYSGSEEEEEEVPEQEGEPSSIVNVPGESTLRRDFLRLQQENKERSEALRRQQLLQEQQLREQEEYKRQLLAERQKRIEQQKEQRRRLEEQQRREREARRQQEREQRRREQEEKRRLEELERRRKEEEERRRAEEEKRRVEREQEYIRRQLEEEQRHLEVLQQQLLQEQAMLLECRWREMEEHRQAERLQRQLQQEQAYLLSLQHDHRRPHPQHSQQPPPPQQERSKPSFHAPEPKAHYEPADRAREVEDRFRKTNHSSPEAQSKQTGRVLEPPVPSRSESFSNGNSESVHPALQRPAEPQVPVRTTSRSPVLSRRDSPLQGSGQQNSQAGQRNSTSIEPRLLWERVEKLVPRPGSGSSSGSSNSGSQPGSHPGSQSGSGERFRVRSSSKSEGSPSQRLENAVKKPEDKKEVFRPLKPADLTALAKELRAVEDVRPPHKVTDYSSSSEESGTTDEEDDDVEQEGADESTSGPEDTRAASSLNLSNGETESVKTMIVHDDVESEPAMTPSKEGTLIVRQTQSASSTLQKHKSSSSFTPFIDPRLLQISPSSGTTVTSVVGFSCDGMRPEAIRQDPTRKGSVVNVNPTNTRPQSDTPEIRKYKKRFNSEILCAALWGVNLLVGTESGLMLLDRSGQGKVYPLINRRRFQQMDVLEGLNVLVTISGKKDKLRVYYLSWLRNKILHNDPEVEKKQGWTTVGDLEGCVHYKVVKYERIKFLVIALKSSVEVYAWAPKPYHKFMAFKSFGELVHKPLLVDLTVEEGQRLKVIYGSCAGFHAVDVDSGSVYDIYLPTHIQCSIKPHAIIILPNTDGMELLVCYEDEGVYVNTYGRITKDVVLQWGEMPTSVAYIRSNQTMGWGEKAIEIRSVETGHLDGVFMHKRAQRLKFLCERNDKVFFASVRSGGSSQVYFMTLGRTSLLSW
Sequence of UniProt P53778 (P53778 whole entry, looked up): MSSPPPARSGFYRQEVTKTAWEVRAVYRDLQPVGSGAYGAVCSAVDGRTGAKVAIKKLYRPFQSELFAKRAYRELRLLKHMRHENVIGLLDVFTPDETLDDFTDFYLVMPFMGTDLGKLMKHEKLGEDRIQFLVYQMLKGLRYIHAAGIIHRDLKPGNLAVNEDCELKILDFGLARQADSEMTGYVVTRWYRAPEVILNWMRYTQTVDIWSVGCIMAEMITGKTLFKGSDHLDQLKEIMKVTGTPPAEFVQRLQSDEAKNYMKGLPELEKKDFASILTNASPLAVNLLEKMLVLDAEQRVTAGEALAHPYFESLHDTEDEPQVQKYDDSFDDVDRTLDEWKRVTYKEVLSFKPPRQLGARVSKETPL
Sequence of UniProt Q8N5J2 (Q8N5J2 whole entry, looked up): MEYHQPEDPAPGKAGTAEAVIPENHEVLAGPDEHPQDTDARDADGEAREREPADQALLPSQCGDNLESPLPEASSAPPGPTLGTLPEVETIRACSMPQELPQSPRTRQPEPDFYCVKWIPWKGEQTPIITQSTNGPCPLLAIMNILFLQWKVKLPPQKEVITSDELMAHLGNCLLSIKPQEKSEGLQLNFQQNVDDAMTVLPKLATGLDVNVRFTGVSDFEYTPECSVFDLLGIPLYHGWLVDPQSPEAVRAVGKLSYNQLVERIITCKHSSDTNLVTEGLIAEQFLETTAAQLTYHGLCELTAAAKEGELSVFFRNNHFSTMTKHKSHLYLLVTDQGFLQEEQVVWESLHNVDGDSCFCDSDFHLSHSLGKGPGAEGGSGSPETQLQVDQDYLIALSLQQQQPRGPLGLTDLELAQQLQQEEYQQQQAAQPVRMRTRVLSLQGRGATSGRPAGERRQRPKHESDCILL
Sequence of UniProt Q9H204 (Q9H204 whole entry, looked up): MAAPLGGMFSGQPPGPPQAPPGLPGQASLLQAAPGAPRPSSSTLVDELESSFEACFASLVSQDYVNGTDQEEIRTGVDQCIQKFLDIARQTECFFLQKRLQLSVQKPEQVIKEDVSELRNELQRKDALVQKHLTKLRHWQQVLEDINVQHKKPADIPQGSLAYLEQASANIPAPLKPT
Sequence of UniProt P83369 (P83369 whole entry, looked up): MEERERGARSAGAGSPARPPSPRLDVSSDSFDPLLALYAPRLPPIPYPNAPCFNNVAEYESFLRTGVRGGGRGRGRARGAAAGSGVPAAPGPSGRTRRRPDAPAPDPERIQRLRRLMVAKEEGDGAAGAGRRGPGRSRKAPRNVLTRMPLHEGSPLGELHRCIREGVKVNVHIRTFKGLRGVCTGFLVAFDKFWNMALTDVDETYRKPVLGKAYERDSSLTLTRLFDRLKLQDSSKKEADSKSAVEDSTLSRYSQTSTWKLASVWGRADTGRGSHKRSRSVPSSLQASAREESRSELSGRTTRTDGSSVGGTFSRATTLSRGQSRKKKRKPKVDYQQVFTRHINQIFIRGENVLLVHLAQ
Sequence of UniProt Q9NWR8 (Q9NWR8 whole entry, looked up): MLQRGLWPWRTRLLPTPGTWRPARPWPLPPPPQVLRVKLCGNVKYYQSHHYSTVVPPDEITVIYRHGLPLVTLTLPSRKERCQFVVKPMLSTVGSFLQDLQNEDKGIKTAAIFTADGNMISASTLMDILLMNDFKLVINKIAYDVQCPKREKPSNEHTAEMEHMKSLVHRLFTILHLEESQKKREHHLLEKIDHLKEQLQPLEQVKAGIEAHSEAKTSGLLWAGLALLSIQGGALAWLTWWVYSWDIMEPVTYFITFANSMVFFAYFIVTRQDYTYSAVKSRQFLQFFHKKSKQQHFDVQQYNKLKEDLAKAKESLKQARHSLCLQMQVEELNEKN

Compound in one assay: CN1CCc2c(c3ccccc3n2Cc2ccc(C(=O)NO)cc2)C1 [Tubastatin A]
Put plainly: log2 fold change, soluble protein after heating vs DMSO (PISA); higher = thermal stabilisation; K562 lysate, 10 uM; active = over 0.2 and 3.5 SD of the protein, either way, in both replicates (recomputed). In short, it runs like this:
(§1)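 A 30 min treatment with 10 μM compound was applied to crude K562 extract at 1 mg/mL protein in PBS pH 7.4 with 1 mM MgCl2. Heating for 3 min spanned 48°C-58°C, after which aliquots were pooled, adjusted to 0.5% NP-40 at 4°C and spun at 21,000xg for 90 min. TMTpro 16plex LC-MS/MS of the supernatant, with channel sums equalised, gave values recorded as log-two fold change in thermal stability against solvent controls, from duplicates.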
Turning to MRPL22 (UniProt Q9NWU5), the log2 fold change was -0.033.

Turning to MAPKAP1 (UniProt Q9BPZ7), the log2 fold change is -0.125. On to LEPROT (UniProt O15243), for which the log2 fold change is 0.01.

Regarding KRIT1 (UniProt O00522), the log2 fold change is -0.034.

As for KLHL12 isoform 2 (UniProt Q53G59), the log2 fold change was -0.156. The same measure, in the same setting: as for MEX3A (UniProt A1L020), the figure is 0.037; as for MAPK12 (UniProt P53778), 0.022; as for MCUB (UniProt Q9NWR8), 0.105. Same read-out and setting: as for LIMK1 (UniProt P53667), the figure is 0; as for MCMBP isoform 2 (UniProt Q9BTE3), -0.142; as for MAP4K4 isoform 6 (UniProt O95819), 0.024.

As for KRAS isoform 2 (UniProt P01116), the log2 fold change is 0.076. Same read-out and setting: as for MEGF8 (UniProt Q7Z7M0), the figure is 0.156. With MAP4 isoform 5 (UniProt P27816), the log2 fold change was 0.077.

As to LRRIQ1 (UniProt Q96JM4), the log2 fold change is -0.096. Take MAP4K4 isoform 3 (UniProt O95819): the log2 fold change is -0.016. As for MINDY1 isoform 3 (UniProt Q8N5J2), the log2 fold change was 0.093. As for MED28 (UniProt Q9H204), the log2 fold change was 0.05. In the case of MME (UniProt P08473), the log2 fold change was 0.081. Take LRRC7 (UniProt Q96NW7): the log2 fold change is 0.079.

Regarding METTL21A (UniProt Q8WXB1), the log2 fold change is 0.052.

Compound in another assay: CNC(=O)C1=CC=CC=C1NC2=NC(=NC=C2Cl)NC3=C(C=C(C=C3)N4CCOCC4)OC
Described as above. The method in brief:
as §1
Consider LGALS3BP (UniProt Q08380), for which the log2 fold change was -0.234. Same read-out and setting: to MRPL22 (UniProt Q9NWU5) belongs 0.036; to MAPKAP1 (UniProt Q9BPZ7), -0.119; to LEPROT (UniProt O15243), 0.

Regarding KRIT1 (UniProt O00522), the log2 fold change was 0.089.

On to KLC1 isoform 10 (UniProt Q07866), for which the log2 fold change was 0.147. In the case of KMT2B (UniProt Q9UMN6), the log2 fold change was -0.083.

For KLHL12 isoform 2 (UniProt Q53G59), the log2 fold change was -0.051. Same read-out and setting: as for KIFC3 isoform 6 (UniProt Q9BVG8), the figure is 0.003; as for MAPK12 (UniProt P53778), 0.025; as for LSM11 (UniProt P83369), -0.15.

For MRC2 (UniProt Q9UBG0), the log2 fold change is -0.062. For the target MARCHF6 (UniProt O60337), the log2 fold change is -0.039. Same read-out and setting: as for MCUB (UniProt Q9NWR8), the figure is -0.032.

In the case of MMS22L (UniProt Q6ZRQ5), the log2 fold change is -0.011. Same read-out and setting: to MCMBP isoform 2 (UniProt Q9BTE3) belongs 0.102; to MAP4K4 isoform 6 (UniProt O95819), -0.067; to KRAS isoform 2 (UniProt P01116), -0.037. On the same count and under the same terms, to MEGF8 (UniProt Q7Z7M0) belongs 0.058; to MAP4 isoform 5 (UniProt P27816), 0.087.

Consider MAP4K4 isoform 3 (UniProt O95819), for which the log2 fold change was -0.028. Still for that read-out and setting: to MINDY1 isoform 3 (UniProt Q8N5J2) belongs -0.031; to MED28 (UniProt Q9H204), 0.14; to MME (UniProt P08473), 0.048. The same measure, in the same setting: to KIF21A (UniProt H0YI78) belongs 0.056; to MAPK7 (UniProt Q13164), 0.002. As to METTL21A (UniProt Q8WXB1), the log2 fold change is 0.087.

Compound in the next assay: CNC(=O)c1ccc(Nc2ncc(C(F)(F)F)c(NCc3nccnc3N(C)S(C)(=O)=O)n2)cc1 [defactinib]
Described as above. In short, it runs like this:
as §1
As to LGALS3BP (UniProt Q08380), the log2 fold change was -0.133. Regarding KRIT1 (UniProt O00522), the log2 fold change is 0.045. Still for that read-out and setting: as for LRP1 (UniProt Q07954), the figure is -0.108; as for KLHL12 isoform 2 (UniProt Q53G59), -0.025. Still for that read-out and setting: as for MEX3A (UniProt A1L020), the figure is -0.068; as for KIFC3 isoform 6 (UniProt Q9BVG8), -0.255; as for MAPK12 (UniProt P53778), -0.077.

For LSM11 (UniProt P83369), the log2 fold change is -0.119. In the case of MARCHF6 (UniProt O60337), the log2 fold change is 0.046. On the same count and under the same terms, as for LRRC9 (UniProt Q6ZRR7), the figure is -0.056. MMS22L (UniProt Q6ZRQ5): the log2 fold change is 0.06.

As for LIMK1 (UniProt P53667), the log2 fold change is -0.053. The same measure, in the same setting: as for LRPPRC (UniProt H7C3W8), the figure is -0.063; as for MCMBP isoform 2 (UniProt Q9BTE3), 0.089; as for LY6E (UniProt Q16553), -0.024. For MAP4 isoform 5 (UniProt P27816), the log2 fold change was -0.086. Same read-out and setting: to LRRIQ1 (UniProt Q96JM4) belongs -0.031; to MAP4K4 isoform 3 (UniProt O95819), 0.03. The same measure, in the same setting: as for MINDY1 isoform 3 (UniProt Q8N5J2), the figure is 0.021; as for LRRC7 (UniProt Q96NW7), 0.251; as for MAP3K6 (UniProt O95382), -0.096.
